Inconclusive results are not listed. The source made the active and inactive calls. Calls come from the whole dose curve; as a rule, active = well fitted curve in the direction sought with a large enough effect; inconclusive = small, poorly fitted or top-dose-only effect, or another doubt; inactive = no such curve, though single readings can be large; an effect the other way counts as inactive or inconclusive.
Target: Cytochrome P450 2C19 (Homo sapiens) (UniProt P33261)
Test: qHTS Assay for Inhibitors and Substrates of Cytochrome P450 2C19 (AID 899); note: nearly all actives have a fitted effect of over 60% in size; note: potency is the fitted concentration of half-maximal effect; for activity, negative = inhibition: % is set by controls: 0 for no effect and ±100 for the full control effect
Settings: recombinant CYP2C19, luciferin-H EGE luminescence; series mostly up to 57.1 µM; activity, negative = inhibition: at the top concentration
Procedure, shortened: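 Signal comes from luciferase acting on luciferin released by CYP2C19-mediated hydroxylation of Luciferin-H EGE, 10uM (KM). Assay mix: 5nM enzyme, 50mM KPO4; 60 min at 37C with NADPH regeneration. Data normalized against 57uM ketoconazole.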

Cytochrome P450 2C19 (Homo sapiens), sequence (P33261 whole entry, looked up): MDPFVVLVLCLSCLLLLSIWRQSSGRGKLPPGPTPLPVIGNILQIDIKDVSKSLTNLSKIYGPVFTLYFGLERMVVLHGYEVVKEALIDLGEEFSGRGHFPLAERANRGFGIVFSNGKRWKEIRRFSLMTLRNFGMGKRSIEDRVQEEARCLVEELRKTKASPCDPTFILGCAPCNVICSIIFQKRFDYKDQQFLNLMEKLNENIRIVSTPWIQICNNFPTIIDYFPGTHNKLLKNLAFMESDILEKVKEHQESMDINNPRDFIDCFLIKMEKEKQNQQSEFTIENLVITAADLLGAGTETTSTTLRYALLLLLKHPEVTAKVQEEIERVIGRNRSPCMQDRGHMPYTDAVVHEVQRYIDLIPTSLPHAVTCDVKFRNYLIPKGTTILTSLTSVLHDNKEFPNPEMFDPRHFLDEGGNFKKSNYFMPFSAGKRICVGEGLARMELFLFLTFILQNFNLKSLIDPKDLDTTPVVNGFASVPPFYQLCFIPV

Structure (SMILES)	activity, negative = inhibition	Potency
COC(=O)NC/C=C\c1nc(CC/C=C\C(=O)O[C@H]2C[C@H]3CC(=O)O[C@@H](/C=C\CC(C)C)C[C@@H]4CC[C@H](C)[C@H](C[C@@H](OC)C[C@H](C2)O3)O4)co1	68.9% [at 11.4 µM] (inactive)	
c1ccc(CN2CCC3(CCc4ccccc43)CC2)cc1		2510 nM (active)
C[C@@]12CC[C@@H]3[C@@H](CC[C@H]4C[C@@H](O)CC[C@]43C)[C@H]1CC[C@@H]2c1cc(C(F)(F)F)n[nH]1		2510 nM (active)

Test system: not listed separately
Test: Confirmation and Secondary Assay for Modulators of Hemoglobin Beta Chain Splicing at IVS2 705 locus (AID 930);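 note: HeLa cells stably expressing the EGFP-705 splicing reporter; GFP fluorescence per well restored by corrected splicing of the IVS2-705 intron in EGFP; % of control where 0% means no effect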
Settings: HeLa EGFP-705 splicing reporter, GFP fluorescence, 48 h; series mostly up to 46.1 µM; activation: at the top concentration
Procedure, shortened: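 Assay measures total GFP intensity per well in HeLa EGFP-705 cells after 2 days with compound; mis-splicing normally truncates EGFP, so fluorescence indicates corrected splicing.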

Structure (SMILES)	activation
CC(C)=CCCC1(C)C=Cc2c(O)c3c(c(CC=C(C)C)c2O1)OC12C(CC4CC1C(C)(C)OC2(C/C=C(/C)C(=O)O)C4O)C3=O (stereo unspecified)	2.93% (inactive)
COc1cc2c(cc1OC)[C@@H]1C(=O)c3ccc(OC)c(CC=C(C)C)c3OC1CO2 (stereo partly specified)	-0.318% [at 38.3 µM] (inactive)
COc1cc2c(cc1OC)[C@@H]1C(=O)c3ccc4c(c3OC1CO2)CC(C(C)C)O4 (stereo partly specified)	-1.14% [at 38.3 µM] (inactive)

Source: PubChem BioAssay (NCATS)
